Measurements taken from PMC12136788.
Where a chain is given by its changes, count along the chain named. In all, about 24,000 sequences were measured (“enrichment r”: median about 0.99, highest 2% from about 3.7 on). The list comes from a sample in which the highest values are over-represented; it also holds similar and randomly drawn sequences.

T1: UNK ZnF1-3 (human, UniProt Q9C0B0 31-174)
T1 sequence: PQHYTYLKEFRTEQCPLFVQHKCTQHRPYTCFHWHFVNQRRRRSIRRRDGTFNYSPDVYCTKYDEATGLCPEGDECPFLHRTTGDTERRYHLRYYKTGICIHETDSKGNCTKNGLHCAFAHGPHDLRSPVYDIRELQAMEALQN

B1: chr1:163112212:163112213:-_ENSG00000143248_ENST00000313961|hu_hu|FALSE|FALSE (ssRNA)
RNA: GGGAGUUCUACAGUCCGACGAUCUUUAUUUAUCCAGAAGCAUGAGUCACAUAGUACAUAAAGUAUUGAAUACAAAAUUCUAAAGAUAAACACAAUUUUUCUUGAAUUUAAAAUAUAUGGGAUAAAUGCUUACAAAUGGAUUUACAACAGAGGAUUGAGCAUCA
B2: chr1:163112212:163112213:-_ENSG00000143248_ENST00000313961|hu_hu|hu_hu_hu_mus_False|78_88 (ssRNA)
RNA: GGGAGUUCUACAGUCCGACGAUCUUUUAUUAUCAGUAAGAGUGAGUCACAUAGUACAUAAAGUAUUGGAUACAAUAAUCAGGAAACAAACACUAUUGGUCCAGAAUUUAAAACUUUAUGAGCGAAGUGCUGGCACAGGACUUACAACAGAGGAUUGAGCAUCA
B3: chr2:61705769:61705770:-_ENSG00000082898_ENST00000401558|hu_hu|motif|central (ssRNA)
RNA: GGGAGUUCUACAGUCCGACGAUCAAAUGGGCAUGAAGUAAAAUUUUUAAAAAUGCCUUAAUUUUCAACUUCAUGCAAACGGAAUAAAGAUGACCAAAACAAAAGCUUAAACAAUGGAAGGAUAUUUCACAGAAAAUUUCUUAUCAACAGAGGAUUGAGCAUCA
B4: chr5:145543945:145543946:-_ENSG00000133706_ENST00000545646|hu_mus|FALSE|FALSE (ssRNA)
RNA: GGGAGUUCUACAGUCCGACGAUCCUGAACGGCCAGUGGUGGGAAAUAAUCAAGCCAGUGCUCUGCUUCAGAAAACUUCACUAUGUCGUCAUCAGAGAGCCCAAGGGAUUUCAUAAUGUCCCACUGGUACUUAGAAGAUCCUGCCAACAGAGGAUUGAGCAUCA
B5: chr7:141445308:141445309:+_ENSG00000106028_ENST00000265304|hu_hu|hu_hu_hu_mus_False|28_98 (ssRNA)
RNA: GGGAGUUCUACAGUCCGACGAUCUAUGAUUGUUGUUGCUUGUCGCCUCACAUUGUUUUUAUCCAUGUACUCGCCAUAGUCCACUUUCCCUUCCACAAAUAUACGAGACCCCUUUUUCACAUACUGAUAUGCCACAUCUCUGAGCAACAGAGGAUUGAGCAUCA
B6: 39165641_39167405_4275_CDS_ENSMUSG00000037475_ENSMUST00000047037|mouse|control|control (ssRNA)
RNA: GGGAGUUCUACAGUCCGACGAUCUGAAGAGUCCUUGAGAUCGAUGAGACUGUCCUUUACUGUGGAGGAAUGUGAUGGAGAAGGAUGACUAUCAAUUUUGCGGCGUUUUUGUUCCCUGUCAGGCUCCGAGAUAUCUGAUCGGGGCAACAGAGGAUUGAGCAUCA
B7: chr11:46405157:46405158:+_ENSG00000110492_ENST00000395566|hu_hu|hu_hu_hu_mus_False|28_98 (ssRNA)
RNA: GGGAGUUCUACAGUCCGACGAUCCCCUCCCCACUUUGGCUGGGGAGUGUGGGCGUGAGAGGACAGGCGUGAUUGACAGAGCUGACAGGAAGACAAAAGGCACUGGUGGGUCACAUCUUGGGCCUGUGGGAGAGGAGGGCUCCGCAACAGAGGAUUGAGCAUCA
B8: chr8:114060920:114060921:+_ENSMUSG00000033545_ENSMUST00000095176|mus_mus|FALSE|FALSE (ssRNA)
RNA: GGGAGUUCUACAGUCCGACGAUCCGGGUGGAGGUCUGGGCGAACAUAAAGGCGGAGGGUUGGGGUUGGGGAGAGUCACAAAAGAGCCCCGAGGGGAGAAAAAUGAAAAAAGGUGAGGGGGGGAAUCCUCAAAAAAAAUCCGCGCAACAGAGGAUUGAGCAUCA
B9: chr8:114060920:114060921:+_ENSMUSG00000033545_ENSMUST00000095176|mus_hu|FALSE|FALSE (ssRNA)
RNA: GGGAGUUCUACAGUCCGACGAUCCCACUUCUCAGCAGCAGGGGGAGGGCUGGGCGAGCAUAAAGGGGGAGGGAGUCAAAAAGGAGACCCGGAGGGAGAAAAGGAAAAAAAGCAAAAGGAAAAAAGGAAAAAACCCGCGGGGCGCAACAGAGGAUUGAGCAUCA
B10: chr9:58044877:58044878:-_ENSMUSG00000051243_ENSMUST00000114144|mus_hu|FALSE|FALSE (ssRNA)
RNA: GGGAGUUCUACAGUCCGACGAUCUCCCAGAGGCUGGGAAGGGGGUGUUAGCACCAGACCCGAAAUGUCGCUGUCUUUGAAAACAACGAAAACAGGAAAAUCUGAGCGCGGAGCUGAAAGGCGCCCCAGGCACCGGGCUGGACUCAACAGAGGAUUGAGCAUCA
B11: 11472005_11472125_940_CDS_ENSG00000105520_ENST00000251473|human|control|control (ssRNA)
RNA: GGGAGUUCUACAGUCCGACGAUCCUUGCAGGGGAAGGCGCGGCGCGCGGCGGCCACGAGGCUGGGACUGCCAGCGCAGGCACCCUGGUCAGUGACAAAGCGGUCGGGACCUGGCCGAUCCGGAGAAGGUGGCAGGCAGCCCAGCAACAGAGGAUUGAGCAUCA
B12: chr11:87793471:87793472:-_ENSMUSG00000020483_ENSMUST00000020775|mus_mus|mus_mus_mus_hu_False|68_108 (ssRNA)
RNA: GGGAGUUCUACAGUCCGACGAUCUGGGGGCUGGGGAAAAAGAAUAAGCUGGAUCCCCCACCCCCCCACAGUGUCAACCCUACACGAGAGUUUUGAAGGCGACUCAUGAAAAUCAGCAGCUCAAACGGCAAUGACCACCCCACCCAACAGAGGAUUGAGCAUCA
B13: chr17:45760540:45760541:+_ENSG00000108424_ENST00000290158|hu_hu|motif|central (ssRNA)
RNA: GGGAGUUCUACAGUCCGACGAUCUUUCCCUAGAGUAAAAAAAACAAAAAACAAAACCAAAAAAAAAAAACAAAACAAAACCGGAAGAGCGUCUUUCCUCUGUGUGUGUGUUUUUUUUUUUUUUUUUUUUUUUUUUUUUACAUCCAACAGAGGAUUGAGCAUCA
B14: chr3:41267201:41267202:+_ENSG00000168036_ENST00000349496|hu_mus|motif|central (ssRNA)
RNA: GGGAGUUCUACAGUCCGACGAUCCAAGAAUUUCACGUUUGUUUUGUUGAGCAAAGCAACCAUUUUCUGCAGUCCACCAGCGGGGCGCACUGCCAUUUUAGCUCCUUCCUGAUGGAGCAGGAGAUUAUGCAGUGUCGUGAUGGCCAACAGAGGAUUGAGCAUCA
B15: chr17:15081082:15081083:+_ENSMUSG00000050088_ENSMUST00000052691|mus_mus|FALSE|FALSE (ssRNA)
RNA: GGGAGUUCUACAGUCCGACGAUCUGCUCCAGCAUAUUCAAGGGAUCAGAAGAGAAUUUCAAGCACCAGUUUCAAAAUGCUAAUCAAUAUCGUCCAGAGAACUGAUUCCUCCUCUUGGGCUGCCUCUUCUGGAGCGUAAGCCUGCAACAGAGGAUUGAGCAUCA
B16: chr2:203071915:203071916:-_ENSG00000116030_ENST00000392246|hu_mus|FALSE|FALSE (ssRNA)
RNA: GGGAGUUCUACAGUCCGACGAUCCUAAGAGAUGGAGUGCCAGUAUUCAAUUUUCAUUUUGAACACCACAUUACAAAAGAACUAUUUUUAAAAAUAAAAAAGGAUUGAGGGAAAGGAAAAAUAAAAAAUAAAAAGAAUUAUCUACAACAGAGGAUUGAGCAUCA
B17: chr16:36085169:36085170:+_ENSMUSG00000075229_ENSMUST00000164916|mus_mus|FALSE|FALSE (ssRNA)
RNA: GGGAGUUCUACAGUCCGACGAUCCUUUAAUAACGUUAAGUCAUCCAGGUUCUUUUCUCUCUCUUCUCGGAGACUUUUUACUACUGCUGAGGUCUGGGCUAUACAGUUCUUUAUAACUCUGUCCCUACUGACAUGAGCUGCCAUCAACAGAGGAUUGAGCAUCA
B18: chr13:113752066:113752067:+_ENSG00000126217_ENST00000375604|hu_mus|FALSE|FALSE (ssRNA)
RNA: GGGAGUUCUACAGUCCGACGAUCAGGGGAAGUGGGGCCUGCCCUGACGUGGAGAGGCAGCCAGUGCCUGAGUUGCUGAGGAUGACUGACAGCAUGGAGUUAUACAUUUUCUUUAAAAAUAAUAAAAAUAUCCUAAUUUAAUGACAACAGAGGAUUGAGCAUCA
B19: chr2:55200753:55200754:-_ENSG00000115310_ENST00000317610|hu_mus|FALSE|FALSE (ssRNA)
RNA: GGGAGUUCUACAGUCCGACGAUCUUGGAUUUUGGCCAUGGCAUCCUUAACGCUCUUGUUUGCAAGUCCUAGAUAAUGAUCUAUCUGCGCCUGAUGCCGUUCAUAUAUAACAGGAAUACUGAAGAGUGAGAUCAGAGCUAAAAUCAACAGAGGAUUGAGCAUCA
B20: 110847190_110847310_5644_3pUTR_ENSMUSG00000021700_ENSMUST00000167824|mouse|control|control (ssRNA)
RNA: GGGAGUUCUACAGUCCGACGAUCUAGUUGCUGAGGGGAACUGAAGAAUGAGGCAAUGCUGUUCUGUGGGGAUAGUGCUUUUAGAAUAUCCUUAAUCAUUUUUUUUUAAAAAACAUGUGGCAGUAUAAAAGGACUACACAAUGACAACAGAGGAUUGAGCAUCA
B21: chr8:96496865:96496866:-_ENSMUSG00000031751_ENSMUST00000053766|mus_hu|motif|central (ssRNA)
RNA: GGGAGUUCUACAGUCCGACGAUCGCAGUCCAGUCAACACCAGAAGAGAUCAUACCUACAGUUAAAAUUUGCAGUGUUUCGGAGGGGAAGAGAAAUGUCACAUAGAAAGUAUUACAAAGAAGGAUUAAAUUUAUCAGCUGUCCACAACAGAGGAUUGAGCAUCA
B22: chr2:203071915:203071916:-_ENSG00000116030_ENST00000392246|hu_mus|motif|central (ssRNA)
RNA: B16 RNA with U82G, A83G
B23: chr6:31461392:31461393:+_ENSMUSG00000025609_ENSMUST00000026699|mus_mus|motif|central (ssRNA)
RNA: GGGAGUUCUACAGUCCGACGAUCACCUGACGGACACUAGAGGCUUUGGAUAACCAUGUCAUUUCAACAGUAAGACAAACGGUAGAGACAACCCCCACAGUCAAAAACCACAUAUAAAAAUUAGAAUUUGCUUAAUACAGAAAACAACAGAGGAUUGAGCAUCA
B24: chr11:51935959:51935960:+_ENSMUSG00000020349_ENSMUST00000020608|mus_hu|FALSE|FALSE (ssRNA)
RNA: GGGAGUUCUACAGUCCGACGAUCGGUUCUGACAAUAACAAAGAACAACAUGGGGCUGAGAUUUGAGUAGGGAAUAAACUGAGUGCAGACAAAUCAUAUAAUUAAAUUAAACGGUAUCCCUGAAAAUAAAAAGAACAAUUUCAACAACAGAGGAUUGAGCAUCA
B25: chr3:100438856:100438857:+_ENSG00000114354_ENST00000490574|hu_hu|motif|central (ssRNA)
RNA: GGGAGUUCUACAGUCCGACGAUCAACAAAUAAUGUCAGUUUCAGUAUCCUACUGCACUGAAUUGCAAAGGAAAGGUCAGAACGGUCAAAAAUUGUUAUAAGAUCUCCAUCUUCAUCUUUAUACUUUAUUGUUACUUCAUCAUUCAACAGAGGAUUGAGCAUCA

These binders were tested against T1, UNK ZnF1-3 (assay: nsRBNS (natural sequence RNA bind-n-seq); RBNS binding buffer (assumed for nsRBNS): 25 mM Tris pH 7.5, 150 mM KCl, 3 mM MgCl2, 0.01% Triton X-100, 500 ug/ml BSA, 20 U/ml SUPERase-In, 4 C; UNK is unkempt and MSI1 is Musashi-1; names of the RNAs are library labels; protein concentration not given here; high values mean tight binding).
Work on B1 yielded a binding signal of 7.3 enrichment R.
B2 showed a binding signal of 1.53 enrichment R.
Work on B3 yielded a binding signal of 2.43 enrichment R.
In the case of B4, the binding signal is reported as 0.979 enrichment R.
With B5 the binding signal was 0.605 enrichment R.
Work on B6 yielded a binding signal of 1.19 enrichment R.
Binder B7 has a binding signal of 2.01 enrichment R.
Work on B8 yielded a binding signal of 4.66 enrichment R.
Binder B9 has a binding signal of 5.92 enrichment R.
B10 was tested, and the binding signal was 1.01 enrichment R.
Binder B11 has a binding signal of 0.958 enrichment R.
B12 was tested, and the binding signal was 1.65 enrichment R.
B13 was tested, and the binding signal was 3.38 enrichment R.
For B14, the binding signal was 0.539 enrichment R.
Work on B15 yielded a binding signal of 1.42 enrichment R.
For B16, the binding signal was 10.6 enrichment R.
B17 showed a binding signal of 0.477 enrichment R.
For B18, the binding signal was 3.79 enrichment R.
With B19 the binding signal was 1.23 enrichment R.
B20 gave a binding signal of 1.67 enrichment R.
B21 showed a binding signal of 3.52 enrichment R.
B22 gave a binding signal of 10.9 enrichment R.
B23 showed a binding signal of 3.37 enrichment R.
In the case of B24, the binding signal is reported as 3.8 enrichment R.
With B25 the binding signal was 0.76 enrichment R.
